# Reference: the supplement of paper PMC11732987, “Enantioselective OTUD7B fragment discovery through chemoproteomics screening and high-throughput optimisation” (Communications Chemistry, 2025)
# Values without a mark were called inactive.
# Key:
# Assay in all cases: log2 ratio of Biotin-Ahx-Ub-VS probe labelling (fragment/DMSO); higher = less target engagement (more negative = stronger competition), active = hit call of the paper (q ≤ 0.05, log2 ratio ≤ -1)
# Settings in all cases: compound concentration: 200 uM; treatment time: 3 h
# OTUD6B = target: T1, OTUD6B (UniProt Q8N6M0)
# T1 sequence (whole entry): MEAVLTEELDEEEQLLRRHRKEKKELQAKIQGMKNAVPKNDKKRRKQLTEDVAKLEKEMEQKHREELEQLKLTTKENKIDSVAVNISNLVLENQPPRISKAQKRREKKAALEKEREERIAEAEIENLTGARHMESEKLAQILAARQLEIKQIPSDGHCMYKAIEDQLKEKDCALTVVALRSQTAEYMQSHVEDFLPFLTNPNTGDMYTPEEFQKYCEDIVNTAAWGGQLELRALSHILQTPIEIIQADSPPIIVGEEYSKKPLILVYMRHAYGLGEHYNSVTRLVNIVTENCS
# Method in brief: (§1)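 HEK293T lysate (495 µg per sample, in Tris/CHAPS/IGEPAL buffer with protease inhibitors) was exposed in triplicate for 3 h to fragment at 200 µM or to vehicle, then to Biotin-Ahx-Ub-VS at 0.5 µM final for 1 h. Labelled DUBs were enriched on NeutrAvidin, digested with LysC and trypsin, and analysed by diaPASEF LC-MS/MS. Spectronaut label-free quantities were normalised to the global median, and values are average log2 ratios of fragment over vehicle from an unpaired t-test. Only proteins with ≥2 unique peptides were used.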
# OTUD7B = target: T2, OTUD7B (UniProt Q6GQQ9)
# T2 sequence (whole entry): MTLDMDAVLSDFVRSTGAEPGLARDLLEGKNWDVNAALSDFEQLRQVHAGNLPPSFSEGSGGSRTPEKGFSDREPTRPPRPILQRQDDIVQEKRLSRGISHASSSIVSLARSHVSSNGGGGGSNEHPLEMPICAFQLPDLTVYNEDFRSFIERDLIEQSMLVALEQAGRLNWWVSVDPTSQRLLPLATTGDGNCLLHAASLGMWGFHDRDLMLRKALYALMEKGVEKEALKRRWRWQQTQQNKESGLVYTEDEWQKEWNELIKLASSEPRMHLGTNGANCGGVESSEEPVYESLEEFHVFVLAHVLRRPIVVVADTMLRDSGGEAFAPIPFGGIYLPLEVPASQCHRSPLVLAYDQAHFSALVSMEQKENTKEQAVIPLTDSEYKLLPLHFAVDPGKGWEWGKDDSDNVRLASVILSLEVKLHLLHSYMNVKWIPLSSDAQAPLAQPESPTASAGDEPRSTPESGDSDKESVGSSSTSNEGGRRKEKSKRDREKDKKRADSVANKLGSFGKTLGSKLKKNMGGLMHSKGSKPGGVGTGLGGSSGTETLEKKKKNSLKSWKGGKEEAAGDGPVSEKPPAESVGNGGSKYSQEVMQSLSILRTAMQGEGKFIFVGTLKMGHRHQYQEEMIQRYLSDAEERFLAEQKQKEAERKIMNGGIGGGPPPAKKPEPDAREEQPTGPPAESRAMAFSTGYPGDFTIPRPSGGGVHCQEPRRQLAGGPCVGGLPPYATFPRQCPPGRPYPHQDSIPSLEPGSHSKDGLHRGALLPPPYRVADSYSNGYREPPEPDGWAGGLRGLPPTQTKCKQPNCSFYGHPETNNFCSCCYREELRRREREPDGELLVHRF
# Method in brief: as §1
# PRPF8 = PRPF8 (UniProt Q6P2Q9)
# Method in brief: as §1
# PSMD7 = target: T3, PSMD7 (UniProt P51665)
# T3 sequence (whole entry): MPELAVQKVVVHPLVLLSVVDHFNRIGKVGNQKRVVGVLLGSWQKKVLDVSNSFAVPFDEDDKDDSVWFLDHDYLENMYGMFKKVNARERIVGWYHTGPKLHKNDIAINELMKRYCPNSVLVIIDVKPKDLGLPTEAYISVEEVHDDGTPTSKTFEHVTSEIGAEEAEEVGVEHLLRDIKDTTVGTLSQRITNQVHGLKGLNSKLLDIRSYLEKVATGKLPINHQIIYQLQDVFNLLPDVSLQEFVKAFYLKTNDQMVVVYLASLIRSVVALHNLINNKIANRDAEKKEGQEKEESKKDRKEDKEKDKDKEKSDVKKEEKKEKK
# Method in brief: as §1
# UCHL1 = UCHL1 (UniProt P09936)
# UCHL1, sequence (P09936 whole entry, looked up): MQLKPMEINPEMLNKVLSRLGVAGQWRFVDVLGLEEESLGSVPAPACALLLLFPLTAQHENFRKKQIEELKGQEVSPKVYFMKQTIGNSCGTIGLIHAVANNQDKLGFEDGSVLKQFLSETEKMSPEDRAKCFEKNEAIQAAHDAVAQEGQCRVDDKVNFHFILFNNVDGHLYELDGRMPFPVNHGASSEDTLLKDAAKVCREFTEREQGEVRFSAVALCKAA
# Method in brief: as §1
# UCHL3 = target: T4, UCHL3 (UniProt P15374)
# T4 sequence (whole entry): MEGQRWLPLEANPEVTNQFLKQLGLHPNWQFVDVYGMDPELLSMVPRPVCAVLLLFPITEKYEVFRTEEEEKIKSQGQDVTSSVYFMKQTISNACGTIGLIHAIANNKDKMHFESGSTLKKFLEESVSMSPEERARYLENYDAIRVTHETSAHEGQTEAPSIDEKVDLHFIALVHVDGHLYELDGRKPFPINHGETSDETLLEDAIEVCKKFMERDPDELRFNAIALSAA
# Method in brief: as §1
# UCHL5 = target: T5, UCHL5 (UniProt Q9Y5K5)
# T5 sequence (whole entry): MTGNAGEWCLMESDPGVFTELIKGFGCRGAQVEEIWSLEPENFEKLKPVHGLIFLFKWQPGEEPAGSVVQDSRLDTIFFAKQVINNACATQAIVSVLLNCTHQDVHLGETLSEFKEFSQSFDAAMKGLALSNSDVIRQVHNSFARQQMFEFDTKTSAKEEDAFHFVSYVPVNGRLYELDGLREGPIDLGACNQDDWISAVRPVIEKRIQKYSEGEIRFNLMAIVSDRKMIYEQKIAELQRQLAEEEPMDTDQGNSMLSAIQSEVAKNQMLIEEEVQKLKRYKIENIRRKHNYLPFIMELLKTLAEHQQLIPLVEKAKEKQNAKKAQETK
# Method in brief: as §1
# USP10 = USP10 (UniProt Q14694)
# USP10, sequence (Q14694 whole entry): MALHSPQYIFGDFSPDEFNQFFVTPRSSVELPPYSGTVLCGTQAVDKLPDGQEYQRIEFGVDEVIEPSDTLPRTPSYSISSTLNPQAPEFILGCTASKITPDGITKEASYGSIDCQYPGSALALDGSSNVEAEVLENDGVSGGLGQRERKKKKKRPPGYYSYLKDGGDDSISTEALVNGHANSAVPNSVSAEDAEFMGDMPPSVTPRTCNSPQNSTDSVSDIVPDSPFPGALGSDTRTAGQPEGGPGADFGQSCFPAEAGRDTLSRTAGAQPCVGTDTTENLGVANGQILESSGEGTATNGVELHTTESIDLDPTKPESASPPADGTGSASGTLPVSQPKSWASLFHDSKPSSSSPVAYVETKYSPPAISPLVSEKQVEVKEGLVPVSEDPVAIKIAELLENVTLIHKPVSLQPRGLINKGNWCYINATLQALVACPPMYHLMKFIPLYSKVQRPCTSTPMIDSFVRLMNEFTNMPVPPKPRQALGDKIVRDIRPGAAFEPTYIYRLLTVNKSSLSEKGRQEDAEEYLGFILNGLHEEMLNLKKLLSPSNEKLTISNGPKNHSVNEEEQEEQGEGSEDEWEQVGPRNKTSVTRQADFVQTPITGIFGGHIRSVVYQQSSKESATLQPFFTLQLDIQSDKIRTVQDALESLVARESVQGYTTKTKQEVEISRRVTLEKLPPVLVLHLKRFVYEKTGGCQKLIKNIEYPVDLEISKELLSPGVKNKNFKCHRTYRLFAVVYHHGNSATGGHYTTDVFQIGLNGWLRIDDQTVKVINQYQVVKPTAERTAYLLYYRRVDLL
# Method in brief: as §1
# USP15 = target: T6, USP15 (UniProt Q9Y4E8)
# T6 sequence (whole entry): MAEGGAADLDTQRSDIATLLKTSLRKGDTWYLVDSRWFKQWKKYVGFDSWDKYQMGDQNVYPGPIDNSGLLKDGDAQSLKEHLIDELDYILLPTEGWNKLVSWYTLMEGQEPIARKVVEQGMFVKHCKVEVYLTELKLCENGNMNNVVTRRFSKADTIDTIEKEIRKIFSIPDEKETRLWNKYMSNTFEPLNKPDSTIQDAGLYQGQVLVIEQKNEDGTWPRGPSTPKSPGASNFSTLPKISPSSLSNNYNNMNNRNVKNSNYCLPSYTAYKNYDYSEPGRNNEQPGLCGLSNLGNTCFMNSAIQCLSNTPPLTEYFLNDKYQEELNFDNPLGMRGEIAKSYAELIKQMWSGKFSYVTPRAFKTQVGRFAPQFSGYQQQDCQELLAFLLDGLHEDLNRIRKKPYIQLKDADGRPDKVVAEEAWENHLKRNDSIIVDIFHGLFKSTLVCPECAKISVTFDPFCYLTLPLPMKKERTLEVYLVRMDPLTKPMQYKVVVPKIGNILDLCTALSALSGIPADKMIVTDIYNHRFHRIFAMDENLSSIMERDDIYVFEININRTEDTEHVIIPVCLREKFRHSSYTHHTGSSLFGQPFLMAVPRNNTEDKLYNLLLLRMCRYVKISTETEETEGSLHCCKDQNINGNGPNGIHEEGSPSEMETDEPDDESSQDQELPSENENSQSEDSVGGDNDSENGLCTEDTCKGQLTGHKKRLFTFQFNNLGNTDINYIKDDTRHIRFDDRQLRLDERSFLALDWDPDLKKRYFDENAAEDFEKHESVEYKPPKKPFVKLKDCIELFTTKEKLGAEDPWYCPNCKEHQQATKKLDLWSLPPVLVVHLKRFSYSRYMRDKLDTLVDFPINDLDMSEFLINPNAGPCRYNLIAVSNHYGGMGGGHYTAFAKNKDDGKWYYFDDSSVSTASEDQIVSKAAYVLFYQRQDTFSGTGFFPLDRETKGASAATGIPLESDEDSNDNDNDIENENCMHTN
# Method in brief: as §1
# USP16 = USP16 (UniProt Q9Y5T5)
# USP16, sequence (Q9Y5T5 whole entry, looked up): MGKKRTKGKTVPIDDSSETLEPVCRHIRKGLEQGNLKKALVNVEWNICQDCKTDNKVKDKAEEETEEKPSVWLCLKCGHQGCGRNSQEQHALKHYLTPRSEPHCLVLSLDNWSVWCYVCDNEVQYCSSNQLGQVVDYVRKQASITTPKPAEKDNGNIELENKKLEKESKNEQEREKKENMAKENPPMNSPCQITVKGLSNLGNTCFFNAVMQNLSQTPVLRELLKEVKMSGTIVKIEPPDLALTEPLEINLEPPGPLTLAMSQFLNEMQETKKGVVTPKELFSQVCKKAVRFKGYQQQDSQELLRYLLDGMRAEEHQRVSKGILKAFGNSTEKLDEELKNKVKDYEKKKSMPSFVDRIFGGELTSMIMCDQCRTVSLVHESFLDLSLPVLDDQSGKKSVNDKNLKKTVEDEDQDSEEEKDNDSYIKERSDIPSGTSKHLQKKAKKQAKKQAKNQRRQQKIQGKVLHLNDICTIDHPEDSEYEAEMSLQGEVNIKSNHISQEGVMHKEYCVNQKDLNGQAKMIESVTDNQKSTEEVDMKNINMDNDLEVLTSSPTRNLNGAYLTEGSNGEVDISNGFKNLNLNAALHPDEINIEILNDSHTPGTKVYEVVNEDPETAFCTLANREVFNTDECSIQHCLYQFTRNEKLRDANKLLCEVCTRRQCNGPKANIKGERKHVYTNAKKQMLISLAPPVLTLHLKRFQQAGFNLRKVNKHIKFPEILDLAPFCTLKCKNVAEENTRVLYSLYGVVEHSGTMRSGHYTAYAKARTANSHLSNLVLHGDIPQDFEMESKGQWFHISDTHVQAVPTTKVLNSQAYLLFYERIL
# Method in brief: as §1
structure (smiles),measurement,setting,value
O=C(CCl)NC1CCS(=O)(=O)c2ccccc21 (stereo not given),log2 ratio of Biotin-Ahx-Ub-VS probe labelling,OTUD6B,-0.258
same,log2 ratio of Biotin-Ahx-Ub-VS probe labelling,OTUD7B,-1.79 (active)
same,log2 ratio of Biotin-Ahx-Ub-VS probe labelling,PRPF8,-0.00882
same,log2 ratio of Biotin-Ahx-Ub-VS probe labelling,PSMD7,-0.335
same,log2 ratio of Biotin-Ahx-Ub-VS probe labelling,UCHL1,-1.81 (active)
same,log2 ratio of Biotin-Ahx-Ub-VS probe labelling,UCHL3,0.125
same,log2 ratio of Biotin-Ahx-Ub-VS probe labelling,UCHL5,-0.554
same,log2 ratio of Biotin-Ahx-Ub-VS probe labelling,USP10,0.0657
same,log2 ratio of Biotin-Ahx-Ub-VS probe labelling,USP15,-0.242
same,log2 ratio of Biotin-Ahx-Ub-VS probe labelling,USP16,-0.0991
